Data reported in PubChem BioAssay AID2391 (Southern Research Specialized Biocontainment Screening …, 2010).
Screen size: about 310,000 compounds; about 410 (0.13%) were called active. Inconclusive results (about 2%) are left out. How the calls were made is not given here. Only a sample is shown. Entries with a potency or affinity are not part of this list.

Test: RSV antiviral activity via CPE protection, HEp-2 cells, primary 10 µM value included (AID 2391)
Conditions: RSV-induced CPE inhibition, at 10 µM, active compounds read high

CPE inhibition, inactive:
O=C(Nc1ccncc1)c1c(Cl)cccc1Cl 0%
Cc1c(C)c2c(OCC(=O)N3CCC[C@H]3C(=O)O)cc3c(c2oc1=O)CCC(C)(C)O3 0.96%
O=C(Nc1ccc(Cl)c(C(F)(F)F)c1)[C@@H]1CC=C[C@@H]2CCN(Cc3ccc(Cl)c(Cl)c3)C(=O)[C@@H]21 7.28%
O=C(Nc1ccc(Cl)c(C(F)(F)F)c1)[C@@H]1CC=C[C@@H]2CCN(Cc3ccccc3)C(=O)[C@@H]21 2.53%
COc1ccc(OC)c(Nc2nc3nonc3nc2N2CCCCC2)c1 1.59%
O=C(CCCOc1ccc(Cl)cc1Cl)Nc1ccc(O)cc1C(=O)O 0.3%
O=C(Cc1cccc2ccccc12)Nc1ccc(O)cc1C(=O)O 2.4%
COc1ccccc1NC(=O)COc1ccc2ccccc2c1 4.1%
COc1cc(NC(=O)CCCOc2ccc(Cl)cc2Cl)c(C(=O)O)cc1OC 6.77%
O=C(COc1ccc2ccccc2c1)Nc1cccc(C(=O)Nc2ccccc2C(=O)O)c1 20.8%
O=C(Cc1ccccc1C(=O)O)Nc1cccc2ccccc12 1.4%
Cc1ccc(Cl)cc1N(C(=O)c1csnn1)C(C(=O)NC1CCCC1)c1ccco1 (stereo unspecified) 1.87%
O=C(CN1C(=O)NC2(CCCCCC2)C1=O)Nc1ccc2c(c1)CCC2 2.7%
O=C(NCC(c1ccco1)N1CCCCC1)c1ccc(NS(=O)(=O)c2ccc(F)cc2)cc1 (stereo unspecified) 3.02%
COc1ccc(-c2noc(CN3CCN(c4ccccc4)CC3)n2)cc1 -0.23%
Cc1cccc(NC(=O)c2ccc(S(=O)(=O)N3CCCC3)cc2)c1C 1.87%
CC(OC(=O)c1cccn1C)C(=O)Nc1ccc2c(c1)OCO2 (stereo unspecified) 2.62%
CCN(CC(=O)Nc1ccc(Br)cc1)C(=O)c1nc2nc(C)cc(C)n2n1 1.87%
CC(C)(C)N1C(=O)c2ccc(C(=O)Nc3cc(C(=O)O)cc(C(=O)O)c3)cc2C1=O 0.7%
COC(=O)c1cccc(NC(=O)c2ccc3c(c2)C(=O)N(C(C)(C)C)C3=O)c1 9.97%
CCCOC(=O)Cn1cnc2scc(-c3ccc(C)cc3)c2c1=O 0.39%
COc1ccc(N=C2C(=Nc3ccc(OC)cc3)N(c3ccc(OC)cc3)C(=S)N2c2ccccc2)cc1 0.02%
COc1ccc(N=C2C(=Nc3ccc(OC)cc3)N(c3ccc(OC)cc3)C(=S)N2C)cc1 0.37%
Cc1c(CC(=O)N2CCN(C(=O)C3COc4ccccc4O3)CC2)c(=O)oc2cc(O)ccc12 (stereo unspecified) 0.83%
Cc1coc2c1c(C)cc1oc(=O)c(Cc3ccccc3)c(C)c12 1.6%
CCOC(=O)Cc1c(C)c2ccc(N(CC)CC)cc2oc1=O 57.9%
COC(=O)Cc1c(C)c2c(O)cc(C)cc2oc1=O 6.65%
Cc1cc(O)c2c(C)c(CC(=O)N3CCN(C(=O)C4COc5ccccc5O4)CC3)c(=O)oc2c1 (stereo unspecified) 6.34%
Cc1cc(OC(C(=O)O)c2ccccc2)c2c(C)c(Cc3ccccc3)c(=O)oc2c1 (stereo unspecified) 11.6%
C=CCN(CC(=O)Nc1c(C)cccc1CC)C(=O)SCCC 0.77%
Cc1[nH]c(C)c(S(=O)(=O)Nc2ccc(OC(F)(F)F)cc2)c1C(=O)N1CCCCC1 1.31%
C#CCOc1nc2c(c(=O)n(C)c(=O)n2C)n1Cc1ccccc1 6.97%
CCc1ccc(-c2cc(C(=O)N3N=C(C(F)F)CC3(O)C(F)F)c3ccccc3n2)cc1 (stereo unspecified) -3.61%
CC1c2cc3c(cc2CCN1C(=O)c1cccc(F)c1)OCCCO3 (stereo unspecified) 2.63%
CCCCc1ncc(CN2CCC(n3nccc3NC(=O)c3ccccc3Cl)CC2)[nH]1 0.19%
Cc1ccc(N2NC(=O)/C(=C/c3ccc(-c4ccc(Cl)c(C(=O)O)c4)o3)C2=O)cc1 0.38%
O=C(O)c1cc(-c2ccc(/C=C3\NC(=O)N(c4ccccc4)C3=O)o2)ccc1Cl 4.99%
Cc1cccnc1NC(=O)c1ccc(OCc2c(C)noc2C)cc1 1.6%
CCOc1ncccc1C(=O)Nc1nc(C(C)(C)C)cs1 0.68%
CC(C)(C)c1csc(NC(=O)c2cccnc2Cl)n1 1.36%
COc1ccc(CC2(CO)CCN(Cc3ccc(OC(F)(F)F)cc3)CC2)cc1 13.9%
COc1ccccc1NC(=O)Nc1nc(CC(=O)Nc2ccc(OC)c(OC)c2)cs1 -1.37%
Cc1cc(OCc2cc(C(=O)N(C)CCOc3ccccc3)no2)cc(C)c1Cl 13.7%
O=C(NCc1ccccc1Cl)C1CCCN(S(=O)(=O)c2cccc3nonc23)C1 (stereo unspecified) 0.66%
COc1ccccc1CNC(=O)C1CCCN(S(=O)(=O)c2cccc3nonc23)C1 (stereo unspecified) 0.88%
COc1ccc(CNC(=O)C2CCN(S(=O)(=O)c3cccc4nonc34)CC2)cc1 0.73%
O=C(NCc1ccc(Cl)cc1)C1CCN(S(=O)(=O)c2cccc3nonc23)CC1 5.35%
O=C(NNC(=O)C12CC3CC(CC(C3)C1)C2)c1ccccn1 1.78%
C/C(CC(=O)Nc1cc(C)ccn1)=N\NC(=O)C(=O)NC(C)C -0.96%
CC(=O)C1[C@H](N(C)C)CC2C3CC=C4CC(O)CC[C@]4(C)C3CC[C@@]21C (stereo partly specified) 0.54%
CC12CCC(O)CC1=CCC1C2CCC2(C)C1CCC21CCC(=O)O1 (stereo unspecified) 7.71%
CCN(CC)S(=O)(=O)c1ccc(N2C(=O)CC2(/C=C/c2ccccc2)C(=O)NC2CCCC2)cc1 (stereo unspecified) 4.54%
Cc1c(Cl)ccc2c(C(=O)NCCCn3nccc3C)cc(-c3ccccn3)nc12 13.8%
Cc1nnc(NC(=O)CSc2ccc(-c3cccnc3)nn2)s1 2.73%
Cn1c(COc2nnc(-c3ccc(Cl)cc3)c3ccccc23)nc2ccccc21 5.55%
Cc1nnc(OCc2nc3ccccc3n2C)c2ccccc12 6.77%
